Over roughly 4,100 sequences, “RBNS R-value (6-mer enrichment in protein-bound RNA vs input library)” has its median near 0.99; the highest 2% begin near 1.4. The sample holds the highest values, similar sequences and a random draw of the others, so the mix is not that of the screen.
Test system: PfIESI-1 RRM domain (Plasmodium falciparum ortholog aa 875-1232, GST fusion)
Assay: RBNS R-value (6-mer enrichment in protein-bound RNA vs input library) (ratio); higher = stronger binding preference; the methods of the paper give 50 / 100 / 500 nM protein instead
Experimental: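 RNA Bind-n-Seq: recombinant GST-tagged IESI-1 RRM domain was incubated at room temperature with a random 40-nt in vitro transcribed RNA library at 250, 500 or 1000 nM protein. Bound RNA was pulled down on glutathione beads and sequenced. R-value is the enrichment of each 6-mer in the bound RNA relative to the input library. Each 6-mer sits inside the random 40-mer context, not as an isolated oligo. Values are replicate 1 only.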

| Sequence | RBNS R-value (protein concentration: 250 nM) | RBNS R-value (protein concentration: 500 nM) | RBNS R-value (protein concentration: 1000 nM) |
| --- | --- | --- | --- |
| GACCUC | 1.02 | 0.989 | 1.03 |
| CAUGAA | 0.967 | 1.05 | 1.01 |
| UAUUGA | 1.07 | 1.14 | 0.985 |
| UUUGAA | 0.988 | 1.05 | 1.05 |
| GUAACA | 0.845 | 0.924 | 0.87 |
| AGGAUA | 0.981 | 1.03 | 1.01 |
| AGAAUA | 1.03 | 1.18 | 1.1 |
| CGAUAC | 1.04 | 1.03 | 1.02 |
| CAUAUA | 0.762 | 0.733 | 0.715 |
| CAUUUA | 0.761 | 0.749 | 0.752 |
| CAUGCC | 1.04 | 0.974 | 1.05 |
| CUUGAA | 1.1 | 1.09 | 1.1 |
| GAUGUC | 1.37 | 1.39 | 1.29 |
| CCGCCA | 1.08 | 0.99 | 1.06 |
| UGAAAA | 1.16 | 1.3 | 1.22 |
| ACGAUC | 0.952 | 0.918 | 0.959 |
| GCCCGC | 1.24 | 1.09 | 1.2 |
| GCGCGA | 1.1 | 1.12 | 1.11 |
| GACACG | 1.13 | 1.1 | 1.12 |
| GAUAGC | 1.44 | 1.48 | 1.3 |
| GCCCGG | 1.38 | 1.2 | 1.31 |
| GAUGGU | 1.18 | 1.23 | 1.13 |
| GCCCGU | 1.17 | 1.07 | 1.13 |
| ACUUGC | 1.02 | 0.979 | 1.01 |

| Sequence | RBNS R-value (protein concentration: 250 nM) | RBNS R-value (protein concentration: 500 nM) | RBNS R-value (protein concentration: 1000 nM) |
| --- | --- | --- | --- |
| CUCAGG | 1.03 | 1.04 | 1.09 |
| GAUUAG | 1.3 | 1.4 | 1.25 |
| AGCAGG | 1.02 | 1.05 | 1.12 |
| AUCCUA | 0.949 | 0.898 | 0.9 |
| UAAAUA | 0.769 | 0.893 | 0.797 |
| UAUUCU | 0.875 | 0.813 | 0.832 |
| CGAAAA | 1.17 | 1.28 | 1.23 |
| GUCUUC | 0.908 | 0.868 | 0.954 |
| GUGUCA | 0.85 | 0.872 | 0.887 |
| UUCUAC | 0.96 | 0.873 | 0.911 |
| UACCGC | 0.938 | 0.867 | 0.916 |
| ACUGCC | 1 | 0.929 | 0.986 |
| CGAUGG | 1.24 | 1.23 | 1.17 |
| CAUGAG | 1.06 | 1.07 | 1.07 |
| GAGCGU | 0.994 | 0.96 | 0.986 |
| GCGAAU | 1.01 | 1.07 | 1.04 |
| GAUUCG | 1.43 | 1.44 | 1.31 |
| UGACAA | 1.07 | 1.14 | 1.08 |
| GAUGAA | 1.88 | 2 | 1.59 |
| CCCGAA | 1.44 | 1.33 | 1.35 |
| AACCCG | 1.38 | 1.25 | 1.29 |
| AGGACA | 1 | 1.03 | 1.04 |
| GAUGCC | 1.57 | 1.46 | 1.39 |
| AAUUUG | 1.08 | 1.18 | 1.11 |

| Sequence | RBNS R-value (protein concentration: 250 nM) | RBNS R-value (protein concentration: 500 nM) | RBNS R-value (protein concentration: 1000 nM) |
| --- | --- | --- | --- |
| AGUGAU | 1.55 | 1.73 | 1.44 |
| AUGAUC | 1.38 | 1.42 | 1.24 |
| CAUGUU | 0.853 | 0.856 | 0.878 |
| UGACAU | 1.14 | 1.14 | 1.12 |
| UCGAGA | 1.26 | 1.23 | 1.22 |
| GGCACA | 1.05 | 1.05 | 1.04 |
| ACCCGC | 1.29 | 1.17 | 1.23 |
| AAAUGA | 1.42 | 1.6 | 1.38 |
| CCUCCG | 1.07 | 1.01 | 1.07 |
| AAUUAG | 0.847 | 0.908 | 0.88 |
| UUUGAU | 2.39 | 2.62 | 1.95 |
| CAUGAU | 2.24 | 2.42 | 1.85 |
| UGCGAC | 1.06 | 1 | 1 |
| CCCUCU | 0.993 | 0.894 | 0.949 |
| UGAUCA | 1.2 | 1.26 | 1.17 |
| AUGUGC | 1.04 | 1.07 | 1 |
| GAGUGC | 1.09 | 1.01 | 1.04 |
| AGGCGG | 1.02 | 0.987 | 1.05 |
| CUAUCU | 0.826 | 0.759 | 0.772 |
| GAAAAA | 1.29 | 1.48 | 1.37 |
| UUCAUC | 0.934 | 0.912 | 0.924 |
| GAAGAC | 1.14 | 1.17 | 1.15 |
| CCUUGG | 1.13 | 1.03 | 1.12 |
| AGAUGA | 1.49 | 1.55 | 1.34 |

| Sequence | RBNS R-value (protein concentration: 250 nM) | RBNS R-value (protein concentration: 500 nM) | RBNS R-value (protein concentration: 1000 nM) |
| --- | --- | --- | --- |
| UCCACU | 0.991 | 0.933 | 0.95 |
| UGGGUC | 0.985 | 0.933 | 1.01 |
| CACCUG | 1.41 | 1.3 | 1.29 |
| UGUCAC | 0.945 | 0.963 | 0.96 |
| AAUGUA | 0.778 | 0.871 | 0.819 |
| UAGAAU | 1.06 | 1.14 | 1.06 |
| ACCCGG | 1.44 | 1.25 | 1.32 |
| AUUCUG | 1.19 | 1.22 | 1.1 |
| ACGAGU | 1.04 | 1.06 | 1.02 |
| AAUGAU | 2.28 | 2.5 | 1.88 |
| GUAAUU | 0.943 | 0.984 | 0.95 |
| CGGUCA | 0.933 | 0.898 | 0.979 |
| CUUUGG | 0.959 | 0.914 | 0.962 |
| CUCCAC | 1.02 | 0.964 | 0.993 |
| UGUGAC | 0.993 | 0.99 | 0.972 |
| CCAUGG | 1.07 | 1.01 | 1.07 |
| UCUGAG | 1.12 | 1.1 | 1.14 |
| GAUGUG | 1.53 | 1.65 | 1.36 |
| AUGAAU | 1.08 | 1.18 | 1.04 |
| GUUCCU | 1.02 | 0.962 | 1.01 |
| UUCUCC | 0.999 | 0.954 | 0.96 |
| CCGGGU | 1.19 | 1.08 | 1.17 |
| CUCCUU | 0.894 | 0.809 | 0.869 |
| UAUGAA | 0.854 | 0.932 | 0.895 |

| Sequence | RBNS R-value (protein concentration: 250 nM) | RBNS R-value (protein concentration: 500 nM) | RBNS R-value (protein concentration: 1000 nM) |
| --- | --- | --- | --- |
| UAUGUC | 0.791 | 0.772 | 0.81 |
| ACCUGC | 1.09 | 1.03 | 1.07 |
| UUAUUA | 0.766 | 0.749 | 0.734 |
| UAUGAG | 0.911 | 0.958 | 0.958 |
| AAUUUC | 1.06 | 1.11 | 1.05 |
| GAUAGA | 1.21 | 1.3 | 1.18 |
| GCCUGC | 1.12 | 1 | 1.06 |
| ACCUAU | 0.891 | 0.846 | 0.828 |
| GCAGGU | 1.01 | 0.998 | 1.07 |
| AGUAGA | 1.01 | 1.08 | 1.05 |
| UGGACA | 0.973 | 0.993 | 0.99 |
| CAUCUC | 0.925 | 0.891 | 0.96 |
| GAUGCG | 1.41 | 1.42 | 1.31 |
| AUAAUG | 0.87 | 0.985 | 0.875 |
| CACCCA | 1.42 | 1.26 | 1.31 |
| GAAUUU | 1.14 | 1.19 | 1.13 |
| AAAAAA | 1.25 | 1.51 | 1.36 |
| AGAGUG | 1.09 | 1.09 | 1.05 |
| CCUUGA | 1.46 | 1.37 | 1.32 |
| UUGAUG | 2.95 | 3.14 | 2.32 |
| UUGUCA | 0.891 | 0.887 | 0.9 |
| AGUAAA | 0.862 | 1.01 | 0.909 |

Source: the supplement of paper PMC13392028
